Measured values as given in PubChem BioAssay AID1159580 (chemical genetic matrix, 2015).
“And” between values parts separate entries of the source, which are not always exact repeats. Identical values can stand only once. Out of some 5,500 compounds screened, about 2,000 (36%) were called active. Not shown: some 18% with an inconclusive outcome. No stated cut-off is given here; in the data, active means normalized growth mostly below about 0.91 (no sharp cut-off); inconclusive means no clear call, values can overlap the other calls; inactive means mostly above about 0.92. Some of the results follow.

Assay: chemical genetic growth profiling, strain panel (AID 1159580);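 further: tested at 20 µM; growth read once vehicle control cultures reached saturation at 30 °C; 1 = growth at the plate median or of vehicle wells; lower values mean less growth of the strain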
Details: S. cerevisiae deletion strains, growth OD

Measured: normalized growth

N[C@@H]1[C@@H](O)[C@H](O)[C@@H](CO)O[C@H]1O
inactive: locus YAL021C, strain ccr4, active compounds read low 1.03 | locus YAL026C, strain drs2, active compounds read low 1.01 | locus YAL030W, strain snc1, active compounds read low 1.02 | locus YBL061C, strain skt5, active compounds read low 1.03 | locus YBR009C, strain hhf1, active compounds read low 1.02 | locus YBR021W, strain FUR4, active compounds read low 1.01 | locus YBR023C, strain chs3, active compounds read low 1.02 | locus YBR171W, strain sec66, active compounds read low 1.04 | locus YBR229C, strain ROT2, active compounds read low 1.01 | locus YBR231C, strain swc5, active compounds read low 1.02 | locus YBR279W, strain paf1, active compounds read low 1.03 | locus YCL011C, strain gbp2, active compounds read low 1.02 | locus YCL016C, strain dcc1, active compounds read low 1.02 | locus YCL029C, strain bik1, active compounds read low 0.998 | locus YCL061C, strain MRC1, active compounds read low 1.03 | locus YCL069W, strain vba3, active compounds read low 1.02 | locus YCR088W, strain abp1, active compounds read low 1.02 | locus YDL005C, strain med2, active compounds read low 1.02 | locus YDL035C, strain GPR1, active compounds read low 1 | locus YDL040C, strain nat1, active compounds read low 1.01 | locus YDL074C, strain BRE1, active compounds read low 1 | locus YDL101C, strain DUN1, active compounds read low 1.01 | locus YDL185W, strain tfp1, active compounds read low 1.01 | locus YDL192W, strain arf1, active compounds read low 1.02 | locus YDR001C, strain nth1, active compounds read low 1.02 | locus YDR069C, strain doa4, active compounds read low 1.02 | locus YDR101C, strain arx1, active compounds read low 0.975 | locus YDR137W, strain rgp1, active compounds read low 1.03 | locus YDR150W, strain NUM1, active compounds read low 1 | locus YDR159W, strain sac3, active compounds read low 1.03 | locus YDR162C, strain NBP2, active compounds read low 1 | locus YDR195W, strain ref2 1.04 | locus YDR297W, strain sur2, active compounds read low 1.01 | locus YDR318W, strain mcm21, active compounds read low 1 | locus YDR334W, strain swr1, active compounds read low 1.02 | locus YDR335W, strain msn5, active compounds read low 1.03 | locus YDR388W, active compounds read low 1 | locus YDR392W, strain spt3, active compounds read low 1 | locus YDR502C, strain sam2, active compounds read low 1.01 | locus YEL003W, strain gim4, active compounds read low 1.02 | locus YEL037C, strain rad23, active compounds read low 1.02 | locus YEL061C, strain CIN8 (second series), active compounds read low 1.02 | locus YEL061C, strain CIN8, active compounds read low 1.02 | locus YER015W, strain faa2, active compounds read low 1.03 | locus YER016W, strain bim1, active compounds read low 1.01 | locus YER110C, active compounds read low 1 | locus YER111C, strain swi4, active compounds read low 1.03 | locus YER155C, strain BEM2 (second series), active compounds read low 1.05 | locus YER155C, strain BEM2, active compounds read low 1 | locus YER167W, strain BCK2, active compounds read low 1.01 | locus YFR010W, strain ubp6, active compounds read low 1.01 | locus YGL078C, strain dbp3, active compounds read low 1.01 | locus YGL086W, strain mad1, active compounds read low 0.999 | locus YGL167C, strain pmr1, active compounds read low 1.03 | locus YGL173C, strain kem1, active compounds read low 1.03 | locus YGL227W, strain vid30, active compounds read low 1.02 | locus YGL240W, strain doc1, active compounds read low 1.04 | locus YGL248W, strain PDE1, active compounds read low 1.01 | locus YGL253W, strain hxk2, active compounds read low 1.02 | locus YGR078C, strain PAC10, active compounds read low 1 | locus YGR135W, strain pre9, active compounds read low 1.05 | locus YGR229C, strain SMI1, active compounds read low 1 | locus YGR252W, strain gcn5, active compounds read low 1.01 | locus YHR013C, strain ard1, active compounds read low 1.06 | locus YHR027C, strain rpn1, active compounds read low 1.06 | locus YHR030C, strain SLT2, active compounds read low 1 and 0.98 | locus YHR079C, strain IRE1 (second series), active compounds read low 1.01 | locus YHR079C, strain IRE1, active compounds read low 0.968 | locus YHR094C, strain hxt1, active compounds read low 0.998 | locus YHR129C, strain ARP1, active compounds read low 0.994 | locus YHR142W, strain chs7, active compounds read low 1.01 | locus YHR200W, strain rpn10, active compounds read low 1.01 | locus YIL066C, strain RNR3, active compounds read low 1 | locus YIL073C, strain SPO22, active compounds read low 1.04 | locus YIL125W, strain kgd1, active compounds read low 1.01 | locus YIR030C, strain dcg1, active compounds read low 1.01 | locus YJL092W, strain hpr5, active compounds read low 1.03 | locus YJL095W, strain BCK1 (second series), active compounds read low 1.01 | locus YJL095W, strain BCK1, active compounds read low 1.01 and 0.986 | locus YJL115W, strain asf1, active compounds read low 1.03 | locus YJL129C, strain trk1, active compounds read low 1.04 | locus YJL134W, strain LCB3, active compounds read low 1.01 | locus YJL154C, strain vps35, active compounds read low 1.02 | locus YJL164C, strain tpk1, active compounds read low 1.04 | locus YJL166W, strain qcr8, active compounds read low 1.03 | locus YJL168C, strain set2, active compounds read low 1 | locus YJL187C, strain SWE1 (second series), active compounds read low 1 | locus YJL187C, strain SWE1, active compounds read low 1.01 | locus YJR043C, strain POL32, active compounds read low 0.992 | locus YJR066W, strain TOR1, active compounds read low 0.937 | locus YJR075W, strain HOC1, active compounds read low 1 | locus YKL009W, strain mrt4, active compounds read low 1.01 | locus YKL068W, active compounds read low 1 | locus YKL085W, strain MDH1 (second series), active compounds read low 1.01 | locus YKL085W, strain MDH1, active compounds read low 1.01 | locus YKL160W, strain elf1, active compounds read low 1.04 | locus YKR001C, strain vps1, active compounds read low 0.993 | locus YKR026C, strain gcn3, active compounds read low 1.02 | locus YKR091W, strain srl3, active compounds read low 1.02 | locus YLL001W, strain dnm1, active compounds read low 1.03 | locus YLL026W, active compounds read low 1.01 | locus YLL041C, strain sdh2, active compounds read low 1.01 | locus YLR027C, strain aat2, active compounds read low 1.01 | locus YLR039C, strain RIC1, active compounds read low 1.05 | locus YLR058C, strain SHM2, active compounds read low 1.01 | locus YLR102C, strain apc9, active compounds read low 1 | locus YLR113W, strain HOG1, active compounds read low 0.985 | locus YLR221C, strain rsa3, active compounds read low 1.03 | locus YLR258W, strain gsy2, active compounds read low 1.02 | locus YLR262C, strain YPT6 (second series), active compounds read low 1.06 | locus YLR262C, strain YPT6, active compounds read low 1.02 | locus YLR268W, strain sec22, active compounds read low 1.01 | locus YLR320W, strain mms22, active compounds read low 1.05 | locus YLR330W, strain CHS5, active compounds read low 1 | locus YLR342W, strain FKS1 (second series), active compounds read low 1.01 | locus YLR342W, strain FKS1, active compounds read low 1.02 | locus YLR357W, strain rsc2, active compounds read low 1.05 | locus YLR370C, strain arc18, active compounds read low 1.02 | locus YLR371W, strain rom2, active compounds read low 0.991 | locus YLR384C, strain iki3, active compounds read low 1.03 | locus YLR418C, strain cdc73, active compounds read low 1.01 | locus YML016C, strain PPZ1, active compounds read low 1 | locus YML032C, strain rad52, active compounds read low 0.994 | locus YML120C, strain ndi1, active compounds read low 1.03 | locus YML124C, strain tub3, active compounds read low 1.01 | locus YMR058W, strain fet3, active compounds read low 1.02 | locus YMR078C, strain ctf18, active compounds read low 1.01 | locus YMR125W, strain sto1, active compounds read low 1.04 | locus YMR129W, active compounds read low 1.01 | locus YMR205C, strain PFK2, active compounds read low 1.04 | locus YMR223W, strain ubp8, active compounds read low 1.02 | locus YMR231W, strain pep5, active compounds read low 1.02 | locus YMR307W, strain GAS1, active compounds read low 1.01 | locus YNL067W, strain RPL9B, active compounds read low 1.01 | locus YNL071W, strain lat1, active compounds read low 1.03 | locus YNL183C, strain NPR1, active compounds read low 0.962 | locus YNL209W, strain ssb2, active compounds read low 1.01 | locus YNL233W, strain BNI4, active compounds read low 1.01 | locus YNL248C, strain rpa49, active compounds read low 1.03 | locus YNL250W, strain rad50, active compounds read low 1.05 | locus YNL271C, strain bni1, active compounds read low 1.02 | locus YNL298W, strain CLA4, active compounds read low 1.01 | locus YNL307C, strain MCK1, active compounds read low 1.01 | locus YNL322C, strain KRE1 (second series), active compounds read low 1.04 | locus YNL322C, strain KRE1, active compounds read low 1 | locus YNR049C, strain mso1, active compounds read low 1.02 | locus YNR052C, strain pop2, active compounds read low 1.01 | locus YOL006C, strain TOP1, active compounds read low 1.05 | locus YOL012C, strain htz1 0.886 | locus YOL147C, strain pex11, active compounds read low 1.01 | locus YOR001W, strain rrp6, active compounds read low 1.04 | locus YOR061W, strain CKA2, active compounds read low 1 | locus YOR069W, strain VPS5, active compounds read low 1.01 | locus YOR070C, strain gyp1, active compounds read low 1.03 | locus YOR080W, strain dia2, active compounds read low 1.04 | locus YOR083W, strain WHI5, active compounds read low 1.04 | locus YOR106W, strain vam3, active compounds read low 1.06 | locus YOR136W, strain idh2, active compounds read low 1.01 | locus YOR144C, strain elg1, active compounds read low 1 | locus YOR184W, strain ser1, active compounds read low 1.01 | locus YOR231W, strain MKK1, active compounds read low 1 | locus YOR265W, strain rbl2, active compounds read low 1.06 | locus YOR270C, strain vph1, active compounds read low 1.08 | locus YOR290C, strain snf2, active compounds read low 0.979 | locus YOR316C, strain cot1, active compounds read low 1.01 | locus YPL051W, strain arl3, active compounds read low 1.03 | locus YPL078C, strain atp4, active compounds read low 1.03 | locus YPL106C, strain sse1, active compounds read low 1.03 | locus YPL240C, strain hsp82, active compounds read low 1.02 | locus YPL256C, strain CLN2, active compounds read low 0.985 | locus YPR119W, strain clb2, active compounds read low 1.01 | locus YPR141C, strain kar3, active compounds read low 1.01 | locus YPR163C, strain tif3, active compounds read low 1.01 | locus YPR167C, strain met16, active compounds read low 1.01 | strain wtn01, active compounds read low 1.02
